Compounds with a hit are over-represented: about 3.1% of the library has one in this group of screens.
Beta cell apopt: inhibitors of cytokine-induced beta cell apoptosis, primary screen, luminescence | protection from apoptosis, % (no concentration beside the values) | 300,000 compounds, 0.8% hits | INS-1E cytokine-induced death, ATP luminescence, 48 h; percent of positive-control rescue, neutral wells zero | AID 435005, 2010;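 active means Every replicate reaches about 75%, or at least half do and their mean reaches it too, limit read from the data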;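 further: higher means more ATP so stronger rescue from cytokine killing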
PP5 primary: PP5 phosphatase inhibitors, primary screen, biochemical, fluorescence. Serine/threonine-protein phosphatase 5 (Homo sapiens), P53041. purified PP5c, OMFP substrate fluorescence. inhibition, % at 6.7 µM. 320,000 compounds, 0.18% hits. AID 1987, 2009;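 active means inhibition above the campaign's mean inhibition across all tested compounds plus 3 SD, cut at about 9.5% in these data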
Target sequence (P53041 whole entry, looked up): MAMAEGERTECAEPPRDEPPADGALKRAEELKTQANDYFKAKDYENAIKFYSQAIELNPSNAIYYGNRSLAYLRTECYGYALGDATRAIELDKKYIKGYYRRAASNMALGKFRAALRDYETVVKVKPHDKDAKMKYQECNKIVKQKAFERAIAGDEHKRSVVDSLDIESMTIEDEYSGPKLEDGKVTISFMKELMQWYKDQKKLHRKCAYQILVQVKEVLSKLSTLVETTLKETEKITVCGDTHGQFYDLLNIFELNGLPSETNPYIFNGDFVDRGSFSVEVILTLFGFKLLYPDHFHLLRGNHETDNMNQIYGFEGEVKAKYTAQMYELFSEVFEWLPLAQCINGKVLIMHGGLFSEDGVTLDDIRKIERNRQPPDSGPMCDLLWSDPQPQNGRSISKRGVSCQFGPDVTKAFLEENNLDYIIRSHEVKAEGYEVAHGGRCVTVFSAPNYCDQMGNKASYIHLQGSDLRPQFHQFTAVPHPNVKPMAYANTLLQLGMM
PP1 inh: PP1-alpha phosphatase inhibitors, primary screen, counter-screen for PP5 inhibitor project, biochemical, fluorescence, OMFP substrate, single point. inhibition, % at 6.7 µM. 320,000 compounds, 0.9% hits. purified PP1alpha;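 active means inhibition above the mean inhibition of all tested compounds plus 3 SD, computed separately for each screening campaign, cut at about 15% in these data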
CSC inhib: cancer stem cell viability inhibitors, primary screen, luminescence | cancer stem cell-like cells viability | 300,000 compounds, 1.1% hits | inhibition, % at 7.5 µM | AID 2717, 2010; in the data active means inhibition above about 75%; tested in HMLE shEcad cells
SKKanGAS inh: S. pyogenes SKKanGAS growth inhibitors in kanamycin, primary screen, streptokinase expression inhibitor project, SKKanGAS strain, BacTiter-Glo luminescence | 6 h | inhibition, % at 7.5 µM | 300,000 compounds, 1.3% hits | AID 1662, 2009;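 active means mean replicate score, as percent of positive control median, at least 50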;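 further: strain carries kanamycin resistance gene driven by streptokinase promoter and grows in 40 µg/ml kanamycin; loss of luminescence reflects streptokinase promoter inhibition or plain growth inhibition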
PP5 conf: PP5 phosphatase inhibitors, confirmation, biochemical, fluorescence, human | inhibition, % at 6.7 µM | AID 2331, 2010 | 460 compounds, 22% hits | Purified PP5, fluorogenic phosphatase substrate | shares compounds with PP5 primary; in the data active means inhibition above about 9.5%
PP1 inh counter: PP1 phosphatase inhibitors, counter-screen for PP5 inhibitor project, biochemical, fluorescence, triplicate | shares compounds with PP5 primary | PP1 enzyme, fluorescent phosphatase substrate | inhibition, % at 6.7 µM | 460 compounds, 4% hits; in the data active means inhibition above about 16%
Large screens that a line does not name were inactive (follow-up assays come after a bar, where shown).

O=C(/C=C/c1ccccc1)NC(=S)NNC(=O)c1cccnc1	none
CCc1ccc(S(=O)(=O)/N=C2\C=C(Nc3cccc(C(=O)O)c3)C(=O)c3ccccc32)cc1	PP5 primary 11.2, SKKanGAS inh 105.9 (no result: CSC inhib) | PP5 conf 41.5 | PP1 inh counter inactive
CNC(=S)NNC(=O)c1sccc1OCc1ccc(Cl)cc1Cl	none
COc1ccc(OC)c(NC(=O)c2cc3ccccc3o2)c1	none (no result: CSC inhib)
Cc1ccc(C)c(NC(=S)NC(NC(=O)OCc2ccccc2)C(Cl)(Cl)Cl)c1 (stereo not given)	none
ONC(=Nc1ccccc1Cl)c1ccccc1Cl	PP5 primary 12.6 | PP5 conf inactive | PP1 inh counter inactive
CCOc1ccc(/C=N/Nc2cc(C)nc(N3CCOCC3)n2)cc1	none
COc1cccc(NC(=O)c2ncc(Cl)c(Cl)c2Cl)c1	none
CN1/C(=C\C(=O)C[n+]2cccc(C(N)=O)c2)C(C)(C)c2ccccc21	none (no result: Beta cell apopt)
COc1ccc(NC(=S)Nc2ccc3nsnc3c2)cc1	PP5 primary 11.9 | PP5 conf 47.4 | PP1 inh counter inactive
Cc1ccc(Cl)cc1N1CCN(C(=O)CNC(=O)c2ccc(Br)o2)CC1	none (no result: SKKanGAS inh)
CN(C)c1ccc(S(=O)(=O)N2CCC(Cc3ccccc3)CC2)cn1	none (no result: PP5 primary, PP1 inh, SKKanGAS inh)
Cc1ccccc1NC(=O)Nc1ccccc1C(=O)NCc1ccccc1	PP5 primary 17.4 | PP5 conf inactive | PP1 inh counter inactive
Cc1cnc(CN2CCCC(C(=O)c3ccc4c5c(cccc35)CC4)C2)[nH]1 (stereo not given)	none (no result: Beta cell apopt)
COc1ccc(Br)c(C(=O)Nc2ccc(F)cc2)c1	PP5 primary 16.0 (no result: Beta cell apopt, CSC inhib) | PP5 conf inactive | PP1 inh counter inactive
Cc1ccc(/C=N/NC(=O)Cc2c(F)cccc2Cl)s1	none
Cc1ccc(C(=O)c2coc3ccc(O)cc23)cc1	none (no result: PP5 primary, PP1 inh)
O=C(Nc1c(F)cc(F)cc1Br)c1cc(-c2ccccc2)on1	PP5 primary 11.7 | PP5 conf inactive | PP1 inh counter inactive
CCOc1ccc(NC(=O)Nc2ccc3nsnc3c2)cc1	none
Cc1ccc(S(=O)(=O)N(CC(=O)Nc2ccc(C)cc2C)C(=O)N2CCN(C)CC2)cc1	none (no result: CSC inhib)
C/C(=N\NC(=O)c1cc(C)nc2ccccc12)c1ccncc1	none (no result: CSC inhib)
Oc1cccc(/C=N/Nc2cc(N3CCCC3)nc(N3CCCC3)n2)c1	PP5 primary 16.3 | PP5 conf 37.2 | PP1 inh counter inactive
CCOC(=O)N1CCC(N2CCCC(CO)(Cc3cccc(Cl)c3)C2)CC1 (stereo not given)	none
O=C(O)CCCN1C(=O)C2C3CCC(O3)C2C1=O (stereo not given)	PP5 primary 16.9 | PP5 conf inactive | PP1 inh counter inactive
O=C(NCCc1ccccn1)c1cc(-c2cccc3ccccc23)nc2ccccc12	PP5 primary 21.0 | PP5 conf inactive | PP1 inh counter inactive
Cc1ccc(NC(=O)CC(NCC2CCCO2)C(=O)O)cc1C (stereo not given)	none
CCOc1ccc(NC(=S)Nc2ccc3nsnc3c2)cc1	PP5 primary 11.6 | PP5 conf 49.2 | PP1 inh counter inactive
O=C(/C=C/c1ccc2c(c1)OCO2)Nc1nncs1	none (no result: Beta cell apopt)
O=[N+]([O-])c1cccnc1N1CCC(c2cc(-c3cccc(C(F)(F)F)c3)n[nH]2)CC1	PP5 primary 10.4, CSC inhib 122.7, SKKanGAS inh 100.0 | PP5 conf inactive | PP1 inh counter inactive
O=C(NCC1CCCO1)c1cc2c([nH]c3ccccc32)c(-c2cccc(Cl)c2)n1 (stereo not given)	PP5 primary 10.9, SKKanGAS inh 50.3 | PP5 conf inactive | PP1 inh counter inactive
C/C(=N/Oc1nc(C)cc(C)n1)c1ccc(F)cc1	none
COc1cc(O)c(/C=N/NC(=O)c2ccncc2)c(OC)c1[N+](=O)[O-]	none
O=C(Nc1ccc(C(O)(C(F)(F)F)C(F)(F)F)cc1)c1ccc(Cl)c([N+](=O)[O-])c1	PP5 primary 11.1, CSC inhib 87.2 | PP5 conf inactive | PP1 inh counter inactive
Cc1ccccc1CSc1nnc(-c2ccccn2)n1C	PP5 primary 22.6 | PP5 conf inactive | PP1 inh counter inactive
COc1ccc(-n2c(C)cc(/C=C3\SC(=S)NC3=O)c2C)cc1	none
COc1ccc(C(CNC(=O)c2cccc(Br)c2)N2CCCC2)cc1 (stereo not given)	PP5 primary 10.5 | PP5 conf inactive | PP1 inh counter inactive
COc1ccc(/C=N/Nc2cc(N3CCCC3)nc(N3CCCC3)n2)cc1	PP5 primary 16.0, CSC inhib 91.7 | PP5 conf 33.5 | PP1 inh counter 17.5
CC(=O)Nc1ccc(Br)c(Cl)c1	PP5 primary 11.3 | PP5 conf inactive | PP1 inh counter inactive
COc1ccc(-c2c[n+]3c(n2-c2c(C)n(C)n(-c4ccccc4)c2=O)CCCCC3)cc1	none
Cc1ccc(C(=O)NCC(=O)OCC(=O)c2c(N)n(C)c(=O)n(C)c2=O)cc1C	none (no result: PP5 primary, PP1 inh, SKKanGAS inh)
CC(=O)C1=C(C)OC2(O)c3ccccc3C(=O)C12O (stereo not given)	PP5 primary 14.4 | PP5 conf 34.5 | PP1 inh counter inactive
COc1ccc(N2C(=O)CC(NNc3nc4ccccc4s3)C2=O)cc1 (stereo not given)	PP5 primary 12.0 | PP5 conf inactive | PP1 inh counter inactive
COC(=O)c1ccc(C2C(C(=O)OCC(C)C)=C(C)N=C3SCCC(=O)N32)cc1 (stereo not given)	PP5 primary 10.1 (no result: Beta cell apopt) | PP5 conf inactive | PP1 inh counter inactive
CCOC(=O)C1=C(C)OC2(O)c3ccccc3C(=O)C12O (stereo not given)	PP5 primary 12.2 | PP5 conf 40.6 | PP1 inh counter inactive
O=C(c1ccc([N+](=O)[O-])cc1)N1CCN(c2ncc(Br)cn2)CC1	PP5 primary 10.7 | PP5 conf inactive | PP1 inh counter inactive
Fc1ccccc1OCCCCN1CCCCC1	PP5 primary 13.1 | PP5 conf inactive | PP1 inh counter inactive
N#CC1=C(N)NC(SCc2ccccc2)=C(C#N)C12CCCCC2	PP5 primary 12.4 | PP5 conf inactive | PP1 inh counter inactive
CC(O)CNc1nc2sc3c(c2c(=O)n1CCc1ccccc1)CCCCC3 (stereo not given)	none
CN(C(=O)c1cccs1)C1(C)CCS(=O)(=O)C1 (stereo not given)	none
CCn1nnc(-c2ccccc2NS(=O)(=O)c2ccc(S(=O)(=O)N(C)C3CCCCC3)cc2)n1	PP5 primary 12.2 (no result: Beta cell apopt) | PP5 conf inactive | PP1 inh counter inactive

Screening data: PubChem BioAssay, several laboratories
